Compound activity deposited in PubChem by National Center for Advancing Translational Sciences (NCATS).
A selection: hits, their analogues and other compounds. The true share with any hit is near 1.4%.
AmpC detergent = blocks E. coli AmpC beta-lactamase in detergent assay. P00811. 370,000 tested, 0.041% active. Potency, µM (titrated, usually from 114 µM), most hits filed as inhibitors. AID 485294. AmpC hydrolysis of nitrocefin, absorbance 480 nm, 0.01% Triton; note: nearly all actives have a fitted effect of over 25% in size
Target sequence (P00811 whole entry, looked up): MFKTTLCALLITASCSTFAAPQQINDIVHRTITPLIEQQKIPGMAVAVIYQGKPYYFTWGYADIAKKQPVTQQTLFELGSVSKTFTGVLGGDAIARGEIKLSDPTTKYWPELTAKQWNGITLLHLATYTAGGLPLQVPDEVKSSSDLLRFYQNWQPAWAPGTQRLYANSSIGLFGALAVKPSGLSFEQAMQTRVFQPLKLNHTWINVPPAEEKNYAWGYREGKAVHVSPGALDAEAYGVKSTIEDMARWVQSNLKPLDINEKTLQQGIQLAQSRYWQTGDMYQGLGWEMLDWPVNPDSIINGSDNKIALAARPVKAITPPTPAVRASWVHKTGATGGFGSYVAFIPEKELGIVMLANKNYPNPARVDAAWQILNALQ
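20 mM phosphate pH 7.0 + 0.01% (detergent screen) or 0.0001% Triton X-100; 5.3 nM AmpC reagent; cpd preinc 15 min RT; nitrocefin (800 uM stock) to start; A480 q20 s × 4 min; Activity was normalised to no-enzyme and no-compound control wells.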
SARS PLpro yeast = blocks SARS-CoV papain-like protease in a yeast assay | S. cerevisiae expressing SARS-CoV PLpro, growth rescue | Potency, µM (top dose mostly 32.9 µM), hits mostly activators | 330,000 tested, 0.19% active | AID 485353; calls by dose curve; note: nearly all actives have a fitted effect of over 55% in size
VACV Venus inh = inhibitors of vaccinia virus (Venus reporter); AID 720580; Vaccinia virus Venus reporter expression, fluorescence; Potency, µM (highest dose often 36.5 µM), actives largely listed as inhibitors; 330,000 tested, 0.46% active; calls by dose curve; tested in A549 cells; note: nearly all actives have a fitted effect of over 30% in size
AMA1 RON2 block = inhibitors of Plasmodium falciparum AMA1-RON2 interaction; AlphaScreen AMA1-biotinylated RON2 peptide binding; Potency, µM (highest dose often 58.2 µM), hits mostly inhibitors; 360,000 tested, 0.2% active; AID 720542; note: nearly all actives have a fitted effect of over 45% in size
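AMA1 (3D7) with his tag at 25 nM final met compounds first, then biotinylated RON2 peptide at 25 nM; detection used donor plus acceptor beads, 10 µg/mL apiece, read by AlphaScreen after 30 min at room temperature.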
AmpC inh no detg = blocks E. coli AmpC beta-lactamase in detergent-free assay; AmpC nitrocefin hydrolysis, absorbance 480 nm, 0.0001% Triton; 330,000 tested, 0.52% active; Potency, µM (titrated, usually from 57.1 µM), most hits filed as inhibitors; P00811; AID 485341; note: nearly all actives have a fitted effect of over 20% in size
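AmpC (5.3 nM in the dispensed reagent) in 20 mM phosphate pH 7.0 with 0.01% (detergent screen) or 0.0001% Triton X-100 was preincubated with compounds for 15 min at room temperature. Nitrocefin was then added from an 800 uM solution, and hydrolysis was followed at 480 nm.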
VACV mCherry inh = vaccinia inhibition (mCherry reporter); 310,000 tested, 0.63% active; Vaccinia virus mCherry reporter infection, fluorescence; AID 720579; Potency, µM (top dose mostly 36.5 µM), actives largely listed as inhibitors; calls by dose curve; tested in A549 cells; note: nearly all actives have a fitted effect of over 35% in size
Numbers stand for hits; - = inactive; ? = inconclusive; . = no result shown; [ ] = dose if it differs, or a comment. Unless noted, calls come from the whole dose curve; as a rule, active = well fitted curve in the direction sought with a large enough effect; inconclusive = small, poorly fitted or top-dose-only effect, or another doubt; inactive = no such curve, though single readings can be large; an effect the other way counts as inactive or inconclusive.

SMILES	AmpC detergent	SARS PLpro yeast	VACV Venus inh	AMA1 RON2 block	AmpC inh no detg	VACV mCherry inh
Cc1cc(C)c(NC(=O)CSc2nnc(-c3ccccn3)n2N)c(Cl)c1	-	-	-	18µM	-	-
CN(C)c1ccc(Cn2ccc3ccccc32)cc1	.	.	-	.	.	-
CC1(C)CC2CC(C)(CN2Cc2c(O)ccc3ccccc23)C1 (stereo not drawn)	-	-	-	-	11µM	-
CCOC(=O)c1ccc(N2C(=O)c3n[nH]c(-c4cccs4)c3C2c2ccc(OC)cc2OC)cc1 (stereo not drawn)	-	.	?	.	.	13µM
COc1ccccc1/C=c1/[nH]c(=O)/c(=C\c2ccccc2OC)[nH]c1=O	.	.	-	.	.	-
CCC(O)(c1ccc(OC)cc1)C(CN1CCOCC1)c1ccccc1 (stereo not drawn)	-	-	.	-	-	.
CCSc1nnc(C(C)NS(=O)(=O)c2cccc(Cl)c2C)n1C (stereo not drawn)	.	.	-	.	.	-
Cc1c(C(=O)NCc2cccc(F)c2)sc2ncnc(NCC3CCCO3)c12 (stereo not drawn)	.	.	-	.	.	-
O=C(Nc1ccc(F)cc1)[C@H](CSCc1ccccc1)N1Cc2ccccc2C1=O	-	.	-	.	.	-
COc1ccc(Nc2nc(N3CCCC3)nc3ccccc23)c(OC)c1	-	-	11µM	-	-	?
CCOc1ccccc1CNC(=O)c1sc2ncccc2c1-n1cccc1	-	.	-	.	.	-
O=C(CCSc1ccccc1)Nc1nc2c(s1)COc1ccccc1-2	?	-	?	-	3.2µM	?
COc1ccc(/C=N\NC(=O)c2ccc(-c3ccccc3)cc2)c(OC)c1OC	-	-	-	-	-	-
COc1cc(/C=N/NC(=O)c2ccc(-n3cccc3)cc2)ccc1O	-	-	?	-	14µM	?
COc1ccccc1-c1cc(C(=O)Nc2sc3c(c2C#N)CCC(C)C3)c2ccccc2n1 (stereo not drawn)	-	-	-	-	?	-
CN1CCN(S(=O)(=O)c2ccc(NC(=O)c3cccs3)cc2)CC1	-	.	-	-	.	.
O=C(CN(C1CCCCC1)S(=O)(=O)c1ccc(F)cc1)NCC1CCCO1 (stereo not drawn)	.	.	11µM	-	.	?
C#CCOCCOCCOCCNc1nc(N2CCN(C(=O)CCCCCCCCCCNC(=O)[C@H]([C@@H](C)CC)n3cc(CCCCCN)nn3)CC2)nc(N2CCN(C(=O)CCCCCCCCCCNC(=O)[C@H](CO)n3cc(CCCCCN)nn3)CC2)n1	?	-	10µM	-	-	?
CC(C)CCCCCCCCCCCCC(=O)NCC(=O)NC1C(C)OC(Nc2ncnc3nc[nH]c23)C(O)C1O (stereo not drawn)	.	.	2µM	-	.	?
COc1ccc(C/C(C)=N/NC(=S)Nc2ccccc2)cc1	-	11.2µM	.	-	-	.
COc1ccc(N2CCN(c3cc(=O)n(Cc4ccc(F)cc4)c(=O)[nH]3)CC2)cc1	?	-	-	-	-	-
Cc1ccc(NC(=O)CN(C)S(=O)(=O)c2cccc3nsnc23)cc1	-	-	?	-	0.16µM	.
Cn1cnc([N+](=O)[O-])c1Oc1cccc(O)c1	-	-	?	-	-	?
O=C(Nc1ccccc1)c1ccc(-c2ccc([N+](=O)[O-])cc2)o1	-	-	-	-	-	-
Cc1cc(NC(c2cccnc2)c2ccc3cccnc3c2O)no1 (stereo not drawn)	-	7.08µM	15.8µM	20µM	-	.
SMILES	AmpC detergent	SARS PLpro yeast	VACV Venus inh	AMA1 RON2 block	AmpC inh no detg	VACV mCherry inh
Oc1ccc(-c2cn3ccccc3n2)cc1O	-	-	-	22µM	-	-
O=C(O)CCCCCNS(=O)(=O)c1cccc2c1C(=O)c1ccccc1C2=O	-	-	5µM	?	-	4.5µM
CCn1cc(C2=NCCO2)c2ccccc21	-	-	?	-	-	10µM
Cc1oc2c(c1C(=O)NCc1cccnc1)C(=O)c1ccccc1C2=O	-	-	0.56µM	-	-	?
O=C1c2ccccc2C(=O)N1OS(=O)(=O)c1ccc(F)cc1	45µM	-	.	-	-	.
O=C(c1ccccc1-n1cccn1)N1CCOc2ccc(CN3CCOCC3)cc2C1	.	.	-	.	.	-
O=C(O)c1[nH]c2ccccc2c1C(c1ccccc1)c1c(C(=O)O)[nH]c2ccccc12	-	-	.	-	-	.
CC1CCN(S(=O)(=O)c2ccc(NC(=O)CSc3nnnn3C)cc2)CC1	-	-	.	-	0.16µM	.
CC(C)(C)C(=O)Nc1nc2c(s1)COc1ccccc1-2	?	?	?	-	0.71µM	-
CCCCn1c(=N)n(CCOc2ccccc2OC)c2ccccc21	-	.	-[7.34 µM]	.	.	-[7.34 µM]
Cc1nc(C)c(-c2csc(Nc3ccc(O)cc3C)n2)s1	-	-	?	-	-	1.1µM
COC(=O)c1c(OCc2ccccn2)cc(=O)n2c1CCN(Cc1ccc3c(c1)CCCN3C)CC2	.	.	-	.	.	-
C=C[C@@H]1c2cc(C)ccc2N(S(=O)(=O)c2ccc(C)cc2)[C@H](c2ccc(C(C)(F)F)cc2)C1(C#N)C#N	.	.	-	.	.	-
COc1ccc(N2CCC(CNC(=O)Nc3cccc(OC)c3)C2)cc1 (stereo not drawn)	-	-	-	?	13µM	-
COc1ccc(CN2[C@@H](CC(=O)O)c3ccc(/C=C/C(=O)O)cc3S2(=O)=O)cc1	.	.	-	.	.	-
Cc1cn2c(=O)cc(COC(=O)c3cccc(NC(=O)c4ccc(C(C)(C)C)cc4)c3)nc2s1	-	.	-	.	.	-
O=c1[nH]c(Nc2ccccc2Cl)cc2ccccc12	.	.	-	-	.	-
COCCN(C)C(=O)c1cnn(-c2ncc3c(n2)-c2ccccc2CCC3)c1C1CC1	.	.	-	.	.	-
COc1ccc2oc(C(=O)N(Cc3ccco3)Cc3cccs3)c(C)c2c1	-	-	-	-	32µM	-
Cc1onc(-c2c(Cl)cccc2Cl)c1C(=O)NC1C(=O)N2C1SC(C)(C)C2C(=O)O (stereo not drawn)	?	-	-	-	?	-
C[C@]12CC[C@H]3[C@@H](CC[C@]4(O)C[C@@H](O)CC[C@]34C=O)[C@@]1(O)CC[C@@H]2C1=CC(=O)OC1	-	.	1µM	-	-	1µM
CCC(=O)N1CCc2cc(Br)cc(S(=O)(=O)CCC(=O)NCc3ccc(F)cc3)c21	-	.	-	.	.	-
CCCCn1c(/N=C/c2cc(OC)ccc2O)nc2ccccc21	?	-	3.5µM	-	-	?
COc1ccc(C(=O)C(CN2CCOCC2)c2ccccc2)cc1 (stereo not drawn)	?	-	10µM	-	-	10µM
Cc1ccc(OCc2nnc(SCC(N)=O)n2N)cc1	-	-	.	-	-	.
